From PubChem BioAssay (EPA / NIEHS)
The source made the active and inactive calls. The calls were made as follows: active = hit-call score of the fitted dose curve at least 0.9, where 1 is the maximum; inactive = score below 0.9.

How the values were obtained:
Details in all cases: mRNA level, 48 h; actives raise or lower the signal
[1] = read-out: Paternally Expressed 10 (PEG10), PEG10 (gene 23089); test: LTEA_HepaRG_PEG10: Life Technologies and Expression Analysis (LTEA) Assay for Paternally Expressed 10 (PEG10) using HepaRG (AID 2283520)
Outline: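 Differentiated HepaRG cells exposed 48 h in serum-free induction medium to eight half-log concentrations topping at 100 uM, 0.5% DMSO, in duplicate. PEG10 mRNA quantified by TaqMan qRT-PCR, normalized to ACTB, GAPDH and POLR2A; bidirectional fit versus DMSO.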

[2] = read-out: Nuclear factor NF-kappa-B p105 subunit (Homo sapiens) (UniProt P19838); test: LTEA_HepaRG_NFKB1: Life Technologies and Expression Analysis (LTEA) Assay for Nuclear Factor Kappa B Subunit 1 (NFKB1) using HepaRG (AID 2283521);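 also: TaqMan qRT-PCR transcript normalised to ACTB GAPDH and POLR2A housekeeping genes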
Outline: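 Human HepaRG cells receive eight half-log concentrations, highest 100 uM, for 48 h. NFKB1 expression is then quantified by qRT-PCR and analysed for up- or down-regulation relative to 0.5% DMSO vehicle.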

[3] = read-out: Protein phosphatase 2A (PPP2R4), PTPA (gene 5524); test: LTEA_HepaRG_PPP2R4: Life Technologies and Expression Analysis (LTEA) Assay for Protein phosphatase 2A (PPP2R4) using HepaRG (AID 2283522)
Outline: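 Differentiated human HepaRG cells in serum-free induction medium were exposed 48 h to 8 concentrations (top 100 µM, half-log steps, duplicate) in 0.5% DMSO. PPP2R4 mRNA was measured by TaqMan qRT-PCR, normalised to ACTB, GAPDH and POLR2A, and fitted bidirectionally versus DMSO.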

[4] = read-out: Phosphatase and tensin (PTEN), PTEN (gene 5728); test: LTEA_HepaRG_PTEN: Life Technologies and Expression Analysis (LTEA) Assay for Phosphatase and tensin (PTEN) using HepaRG (AID 2283523)
Outline: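 Read-out is PTEN transcript level by multiplexed TaqMan qRT-PCR after 48 h chemical treatment of human HepaRG cultures in serum-free induction medium. Concentrations spanned 100 uM downward in half-log steps, 0.5% DMSO throughout; activity fitted in both directions against vehicle.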

[5] = read-out: solute carrier (SLC22A1), SLC22A1 (gene 6580); test: LTEA_HepaRG_SLC22A1: Life Technologies and Expression Analysis (LTEA) Assay for solute carrier (SLC22A1) using HepaRG (AID 2283524)
Outline: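 HepaRG (human liver line), 48 h dosing in serum-free induction medium; 8 conc., half-log down from 100 uM, 0.5% DMSO vehicle, duplicates. Endpoint: SLC22A1 mRNA, qRT-PCR, housekeeping-normalized; gain/loss fit vs DMSO.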

[6] = read-out: Pyruvate Dehydrogenase Kinase 4 (PDK4), PDK4 (gene 5166); test: LTEA_HepaRG_PDK4: Life Technologies and Expression Analysis (LTEA) Assay for Pyruvate Dehydrogenase Kinase 4 (PDK4) using HepaRG (AID 2283525)
Outline: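 In this multiplexed human HepaRG expression assay, cells are treated 48 h with test chemicals across an eight-point range starting at 100 uM. PDK4 mRNA changes, normalized to ACTB/GAPDH/POLR2A, are fitted in both directions relative to vehicle.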

[7] = read-out: NAD(P)H dehydrogenase [quinone] 1 (NQO1), NQO1 (gene 1728); test: LTEA_HepaRG_NQO1: Life Technologies and Expression Analysis (LTEA) Assay for NAD(P)H dehydrogenase [quinone] 1 (NQO1) using HepaRG (AID 2283526)
Outline: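 Differentiated human HepaRG cells in serum-free induction medium, dosed in duplicate for 48 h at 8 half-log concentrations up to 100 uM in 0.5% DMSO. NQO1 mRNA by qRT-PCR normalized to ACTB, GAPDH, POLR2A; bidirectional fit versus DMSO baseline.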

[8] = read-out: succinate dehydrogenase complex iron sulfur subunit B (SDHB), SDHB (gene 6390); test: LTEA_HepaRG_SDHB: Life Technologies and Expression Analysis (LTEA) Assay for succinate dehydrogenase complex iron sulfur subunit B (SDHB) using HepaRG (AID 2283528)
Outline: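 A human HepaRG culture in serum-free induction medium received test chemicals for 48 h over an eight-point range capped at 100 uM. SDHB expression change was quantified by qRT-PCR.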

[9] = read-out: Signal transducer and activator of transcription 3 (Homo sapiens) (UniProt P40763); test: LTEA_HepaRG_STAT3: Life Technologies and Expression Analysis (LTEA) Assay for Signal transducer and activator of transcription (STAT3) using HepaRG (AID 2283529)
Outline: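 Read-out is STAT3 mRNA level by qRT-PCR, normalized to three housekeeping genes, in human HepaRG liver cells treated for 48 h. Concentrations ran from 100 uM downward in half-log steps; curves were fitted for gain or loss relative to 0.5% DMSO.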

[10] = read-out: solute carrier (SLCO1B1), SLCO1B1 (gene 10599); test: LTEA_HepaRG_SLCO1B1: Life Technologies and Expression Analysis (LTEA) Assay for solute carrier (SLCO1B1) using HepaRG (AID 2283530)
Outline: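 Human HepaRG cultures treated for 48 h with an eight-concentration half-log series topping at 100 uM; SLCO1B1 measured by qRT-PCR and fitted bidirectionally relative to DMSO.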

[11] = read-out: sulfotransferase 2A1 (SULT2A1), SULT2A1 (gene 6822); test: LTEA_HepaRG_SULT2A1: Life Technologies and Expression Analysis (LTEA) Assay for sulfotransferase 2A1 (SULT2A1) using HepaRG (AID 2283531)
Outline: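 Gene-expression endpoint in a human liver cell line: SULT2A1 mRNA change after 48 h chemical treatment, curves fitted in both directions relative to 0.5% DMSO vehicle. Concentrations spanned eight half-log steps from 100 uM.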

[12] = read-out: Transforming Growth Factor (TGFA), TGFA (gene 7039); test: LTEA_HepaRG_TGFA: Life Technologies and Expression Analysis (LTEA) Assay for Transforming Growth Factor (TGFA) using HepaRG (AID 2283532)
Outline: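 HepaRG (human liver line), 48 h exposure, 8 conc. half-log down from 100 uM, 0.5% DMSO vehicle, duplicates; serum-free induction medium. TGFA mRNA by TaqMan qRT-PCR, ACTB/GAPDH/POLR2A normalization; gain/loss fit vs DMSO.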

[13] = read-out: Transforming Growth Factor (TGFB1), TGFB1 (gene 7040); test: LTEA_HepaRG_TGFB1: Life Technologies and Expression Analysis (LTEA) Assay for Transforming Growth Factor (TGFB1) Transporter using HepaRG (AID 2283533)
Outline: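 Eight-point concentration-response (max 100 uM, half-log) in HepaRG under serum-free induction conditions, 48 h. TGFB1 mRNA by qRT-PCR, housekeeping-normalized.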

TIMP1, TIMP1 (gene 7076) = test: LTEA_HepaRG_TIMP1: Life Technologies and Expression Analysis (LTEA) Assay for TIMP1 using HepaRG (AID 2283534);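 also: TaqMan qRT-PCR signal normalized to ACTB GAPDH and POLR2A housekeeping genes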
Outline: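 TIMP1 induction or repression in HepaRG cells after 48 h chemical exposure (eight concentrations, highest 100 uM), assessed by normalized qRT-PCR with bidirectional fitting to DMSO controls.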

[14] = read-out: Tumor necrosis factor receptor 1 (TNFRSF1A), TNFRSF1A (gene 7132); test: LTEA_HepaRG_TNFRSF1A: Life Technologies and Expression Analysis (LTEA) Assay for Tumor necrosis factor receptor 1 (TNFRSF1A) using HepaRG (AID 2283535)
Outline: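 Assay uses 48 h chemical treatment of differentiated HepaRG monolayers, tested in duplicate at eight concentrations from 100 uM downward in 0.5% DMSO. mRNA is normalized to ACTB, GAPDH and POLR2A, with induction or suppression fitted relative to vehicle.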

[15] = read-out: Thyroid Hormone Responsive (THRSP), THRSP (gene 7069); test: LTEA_HepaRG_THRSP: Life Technologies and Expression Analysis (LTEA) Assay for Thyroid Hormone Responsive (THRSP) using HepaRG (AID 2283536)
Outline: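 mRNA induction or loss relative to 0.5% DMSO vehicle was fitted bidirectionally across an eight-point curve whose highest exposure was 100 uM. Human HepaRG liver cells received chemicals in duplicate over 48 h before RNA extraction.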

[16] = read-out: Cellular tumor antigen p53 (Homo sapiens) (UniProt P04637); test: LTEA_HepaRG_TP53: Life Technologies and Expression Analysis (LTEA) Assay for Tumor Protein P53 (TP53) using HepaRG (AID 2283537)
Outline: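 Gain or loss of TP53 mRNA signal is scored relative to 0.5% DMSO after 48 h chemical treatment of HepaRG liver cells, tested in duplicate at eight half-log concentrations up to 100 uM.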

[17] = read-out: UDP glucuronosyltransferase (UGT1A1), UGT1A1 (gene 54658); test: LTEA_HepaRG_UGT1A1: Life Technologies and Expression Analysis (LTEA) Assay for UDP glucuronosyltransferase (UGT1A1) using HepaRG (AID 2283538)
Outline: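 HepaRG cells, 0.5% DMSO vehicle, 48 h exposure in serum-free induction medium to 8-point half-log series topping at 100 uM, in duplicate. UGT1A1 mRNA by Fluidigm qRT-PCR, normalized to ACTB/GAPDH/POLR2A; bidirectional fit versus DMSO.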

[18] = read-out: Nuclear factor erythroid 2-related factor 2 (Homo sapiens) (UniProt Q16236); test: LTEA_HepaRG_NFE2L2: Life Technologies and Expression Analysis (LTEA) Assay for Nuclear factor erythroid 2-related factor 2 (NFE2L2) Transcription Factor using HepaRG (AID 2283527);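 also: TaqMan qRT-PCR transcript level normalised to ACTB GAPDH and POLR2A housekeeping genes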
Outline: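 Transcript level of NFE2L2 is the read-out, measured by microfluidic TaqMan qRT-PCR and normalized to three housekeeping genes. Human HepaRG cultures received test chemical for 48 h at up to 100 uM in half-log steps. Gain or loss of signal is fitted relative to 0.5% DMSO.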

Measured: outcome

Sequence of Cellular tumor antigen p53 (Homo sapiens) (P04637 whole entry, looked up): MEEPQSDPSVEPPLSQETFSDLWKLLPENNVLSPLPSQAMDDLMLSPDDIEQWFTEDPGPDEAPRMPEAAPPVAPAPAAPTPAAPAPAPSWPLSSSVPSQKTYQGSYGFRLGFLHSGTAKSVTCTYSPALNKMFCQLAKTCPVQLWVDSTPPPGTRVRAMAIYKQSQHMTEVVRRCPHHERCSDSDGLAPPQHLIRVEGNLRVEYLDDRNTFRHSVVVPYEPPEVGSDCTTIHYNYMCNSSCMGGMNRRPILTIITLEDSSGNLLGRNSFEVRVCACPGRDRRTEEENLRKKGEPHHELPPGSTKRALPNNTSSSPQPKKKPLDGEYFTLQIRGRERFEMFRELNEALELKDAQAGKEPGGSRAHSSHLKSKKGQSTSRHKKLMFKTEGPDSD
Sequence of Nuclear factor NF-kappa-B p105 subunit (Homo sapiens) (P19838 whole entry, looked up): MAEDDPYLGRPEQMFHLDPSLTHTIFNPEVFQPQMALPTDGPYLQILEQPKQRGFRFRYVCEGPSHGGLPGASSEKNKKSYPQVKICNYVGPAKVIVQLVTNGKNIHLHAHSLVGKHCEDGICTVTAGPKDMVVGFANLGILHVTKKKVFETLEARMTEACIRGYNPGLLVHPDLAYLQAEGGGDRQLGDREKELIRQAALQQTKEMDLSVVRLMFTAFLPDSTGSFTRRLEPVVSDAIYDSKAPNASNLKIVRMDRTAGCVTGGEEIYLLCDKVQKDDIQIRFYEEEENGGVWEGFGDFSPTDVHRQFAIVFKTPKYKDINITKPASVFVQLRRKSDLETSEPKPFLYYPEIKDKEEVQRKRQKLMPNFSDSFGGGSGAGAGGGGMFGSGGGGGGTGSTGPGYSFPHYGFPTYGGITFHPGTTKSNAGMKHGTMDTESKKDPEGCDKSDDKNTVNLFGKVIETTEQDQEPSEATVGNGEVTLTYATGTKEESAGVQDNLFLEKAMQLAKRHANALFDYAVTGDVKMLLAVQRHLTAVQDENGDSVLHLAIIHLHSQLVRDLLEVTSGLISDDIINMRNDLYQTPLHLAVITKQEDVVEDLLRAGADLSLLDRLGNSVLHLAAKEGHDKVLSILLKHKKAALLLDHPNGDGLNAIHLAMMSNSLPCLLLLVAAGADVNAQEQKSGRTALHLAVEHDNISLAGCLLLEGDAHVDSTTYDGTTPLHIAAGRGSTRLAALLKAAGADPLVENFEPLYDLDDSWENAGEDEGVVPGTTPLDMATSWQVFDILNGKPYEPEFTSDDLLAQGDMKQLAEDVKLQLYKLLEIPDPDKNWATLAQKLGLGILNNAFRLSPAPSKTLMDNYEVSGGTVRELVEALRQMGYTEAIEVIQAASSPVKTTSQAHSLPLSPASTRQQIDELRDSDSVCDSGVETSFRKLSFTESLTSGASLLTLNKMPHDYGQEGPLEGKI
Sequence of Signal transducer and activator of transcription 3 (Homo sapiens) (P40763 whole entry, looked up): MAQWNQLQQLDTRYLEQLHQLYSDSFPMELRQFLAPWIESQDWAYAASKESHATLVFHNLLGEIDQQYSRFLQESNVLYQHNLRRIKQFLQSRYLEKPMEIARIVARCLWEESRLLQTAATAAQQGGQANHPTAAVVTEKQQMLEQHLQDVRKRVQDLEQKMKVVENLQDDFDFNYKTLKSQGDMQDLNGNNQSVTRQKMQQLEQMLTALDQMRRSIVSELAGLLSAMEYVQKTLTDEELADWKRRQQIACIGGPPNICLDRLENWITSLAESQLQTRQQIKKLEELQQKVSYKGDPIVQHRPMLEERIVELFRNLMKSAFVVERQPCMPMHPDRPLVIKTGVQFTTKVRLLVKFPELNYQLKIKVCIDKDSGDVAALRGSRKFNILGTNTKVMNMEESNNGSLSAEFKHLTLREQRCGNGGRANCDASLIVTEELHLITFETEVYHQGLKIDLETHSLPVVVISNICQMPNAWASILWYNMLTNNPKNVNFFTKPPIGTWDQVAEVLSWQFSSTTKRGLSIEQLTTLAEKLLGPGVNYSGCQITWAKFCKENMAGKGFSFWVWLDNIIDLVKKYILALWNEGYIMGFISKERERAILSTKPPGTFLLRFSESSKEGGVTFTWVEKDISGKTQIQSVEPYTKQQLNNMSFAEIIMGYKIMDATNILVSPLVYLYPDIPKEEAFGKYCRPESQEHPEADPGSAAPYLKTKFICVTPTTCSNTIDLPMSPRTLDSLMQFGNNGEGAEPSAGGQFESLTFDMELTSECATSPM
Sequence of Nuclear factor erythroid 2-related factor 2 (Homo sapiens) (Q16236 whole entry, looked up): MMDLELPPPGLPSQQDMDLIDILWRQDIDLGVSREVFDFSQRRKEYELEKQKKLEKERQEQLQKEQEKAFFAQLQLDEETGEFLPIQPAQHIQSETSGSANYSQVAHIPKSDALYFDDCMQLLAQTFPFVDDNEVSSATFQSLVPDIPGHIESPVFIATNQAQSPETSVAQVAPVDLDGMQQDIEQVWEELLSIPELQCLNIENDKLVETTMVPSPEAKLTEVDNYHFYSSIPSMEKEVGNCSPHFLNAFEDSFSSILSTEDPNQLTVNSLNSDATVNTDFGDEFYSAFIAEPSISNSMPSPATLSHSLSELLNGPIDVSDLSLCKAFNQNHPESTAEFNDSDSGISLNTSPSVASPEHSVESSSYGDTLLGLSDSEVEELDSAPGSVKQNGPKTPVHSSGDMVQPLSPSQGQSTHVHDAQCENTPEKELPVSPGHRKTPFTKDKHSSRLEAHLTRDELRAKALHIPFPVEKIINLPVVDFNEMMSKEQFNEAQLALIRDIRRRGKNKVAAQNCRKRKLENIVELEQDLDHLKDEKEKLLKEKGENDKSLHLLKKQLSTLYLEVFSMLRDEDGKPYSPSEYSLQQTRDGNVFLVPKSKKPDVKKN

CCSC(=O)N(CC(C)C)CC(C)C
not listed: [18]
inactive: all other assays above

CCCCCCC(C)OC(=O)COc1nc(F)c(Cl)c(N)c1Cl (centres undefined)
not listed: [18]
inactive: all other assays above

CCOC(=O)C(C)Oc1ccc(Oc2nc3ccc(Cl)cc3o2)cc1 (centres undefined)
not listed: [5]
inactive: all other assays above
